# Measurements as given in the supplement of paper PMC8728848.
# Many of the other results were omitted from the sample, so the strongest signals are more common in it than they were.
# B1: R2-fiber (Pseudomonas aeruginosa), Q9S576 (protein)
# chain: HHHHHHKVAKDLVVSLAYQVRTEDGVLVDESPVSAPLDYLHGHGSLISGLETALEGHEVGDKFDVAVGANDAYGQYDENLVQRVPKDVFMGVDELQVGMRFLAETDQGPVPVEITAVEDDHVVVDGNHMLAGQNLKFNVEVVAIREATEEELAHGHVHGAHDHHHDHDHDGCCGGHGHDHGHEHGGEGCCGGKGNGGCGCHENLYFQGVTAGMALAATDIPGLDASKLVSGVLAEQRLPVFARGLATAVSNSSDPNTATVPLMLTNHANGPVAGRYFYIQSMFYPDQNGNASQIATSYNATSEMYVRVSYAANPSIREWLPWQRCDIGGSFTKEADGELPGGVNLDSMVTSGWWSQSFTAQAASGANYPIVRAGLLHVYAASSNFIYQTYQAYDGESFYFRCRHSNTWFPWRRMWHGGDFNPSDYLLKSGFYWNALPGKPATFPPSAHNHDVGQLTSGILPLARGGVGSNTAAGARSTIGAGVPATASLGASGWWRDNDTGLIRQWGQVTCPADADASITFPIPFPTLCLGGYANQTSAFHPGTDASTGFRGATTTTAVIRNGYFAQAVLSWEAFGR
# What was measured:
# Assay in all cases: glycan array binding signal (z-score within array); higher = stronger binding
# Settings in all cases: glycan notation: IUPAC condensed, linker removed
# [1] = target: Fuc(a1-2)Gal(b1-3)GalNAc(a1-3)[Fuc(a1-2)]Gal(b1-4)GlcNAc
# Outline: (§1)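 Columns mapping to the same glycan were averaged after glycan names were converted to IUPAC-condensed notation. The data come from 3228 arrays in the Consortium for Functional Glycomics database, limited to those with an available protein sequence. Binding is reported as a within-array Z-score averaged across arrays of one protein sequence and across linkers.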
# [2] = target: Fuc(a1-2)Gal(b1-4)GlcNAc
# Outline: as §1
# [3] = target: Fuc(a1-2)Gal(b1-4)GlcNAc(b1-3)Gal(b1-4)GlcNAc(b1-2)Man(a1-3)[Fuc(a1-2)Gal(b1-4)GlcNAc(b1-3)Gal(b1-4)GlcNAc(b1-2)Man(a1-6)]Man(b1-4)GlcNAc(b1-4)GlcNAc
# Outline: as §1
# [4] = target: Fuc(a1-2)Gal(b1-4)GlcNAc(b1-6)GalNAc
# Outline: as §1
# [5] = target: Fuc(a1-2)Gal(b1-4)[Fuc(a1-3)]GlcNAc(b1-3)[Neu5Ac(a2-6)Gal(b1-4)GlcNAc(b1-6)]Gal(b1-4)Glc
# Outline: as §1
# [6] = target: Fuc(a1-2)[Gal(a1-3)]Gal(b1-4)GlcNAc(b1-3)[Fuc(a1-2)[Gal(a1-3)]Gal(b1-4)GlcNAc(b1-6)]GalNAc
# Outline: as §1
# [7] = target: Fuc(a1-2)[GalNAc(a1-3)]Gal(b1-3)GlcNAc(b1-2)Man(a1-3)[Fuc(a1-2)[GalNAc(a1-3)]Gal(b1-3)GlcNAc(b1-2)Man(a1-6)]Man(b1-4)GlcNAc(b1-4)[Fuc(a1-6)]GlcNAc
# Outline: as §1
# [8] = target: Fuc(a1-2)[GalNAc(a1-3)]Gal(b1-4)[Fuc(a1-3)]GlcNAc(b1-3)GalNAc
# Outline: as §1
# [9] = target: Fuc(a1-3)[Gal(b1-4)]GlcNAc(b1-6)GalNAc
# Outline: as §1
# [10] = target: Gal(a1-3)Gal
# Outline: as §1
# [11] = target: Gal(a1-3)Gal(b1-3)GlcNAc(b1-6)GalNAc
# Outline: as §1
# [12] = target: Gal(a1-3)Gal(b1-4)Glc
# Outline: as §1
# [13] = target: Gal(b1-3)Gal(b1-4)GlcNAc
# Outline: as §1
# [14] = target: Gal(b1-3)GalNAc
# Outline: as §1
# [15] = target: Gal(b1-3)GlcNAc(b1-3)Gal(b1-4)GlcNAc(b1-6)[Gal(b1-3)GlcNAc(b1-3)]Gal(b1-4)Glc
# Outline: as §1
# [16] = target: Gal(b1-3)GlcNAc(b1-3)Gal(b1-4)[Fuc(a1-3)]GlcNAc
# Outline: as §1
# [17] = target: Gal(b1-3)[Fuc(a1-4)]GlcNAc(b1-2)Man
# Outline: as §1
# [18] = target: Gal(b1-3)[Fuc(a1-4)]GlcNAc(b1-3)Gal(b1-4)[Fuc(a1-3)]GlcNAc
# Outline: as §1
# [19] = target: Gal(b1-4)GlcNAc(b1-3)Gal(b1-4)GlcNAc(b1-2)[Gal(b1-4)GlcNAc(b1-3)Gal(b1-4)GlcNAc(b1-6)]Man(a1-6)[Gal(b1-4)GlcNAc(b1-3)Gal(b1-4)GlcNAc(b1-2)Man(a1-3)]Man(b1-4)GlcNAc(b1-4)GlcNAc
# Outline: as §1
# [20] = target: Gal(b1-4)GlcNAc(b1-3)Gal(b1-4)GlcNAc(b1-3)Gal(b1-4)GlcNAc
# Outline: as §1
# [21] = target: Gal(b1-4)GlcNAc(b1-3)GalNAc
# Outline: as §1
# [22] = target: Gal3S(b1-4)Glc
# Outline: as §1
# [23] = target: Gal3S(b1-4)[Fuc(a1-3)]Glc6S
# Outline: as §1
# [24] = target: GalNAc3S(b1-4)GlcNAc
# Outline: as §1
# [25] = target: GlcNAc(b1-2)[GlcNAc(b1-6)]Man(a1-6)[GlcNAc(b1-2)Man(a1-3)]Man(b1-4)GlcNAc(b1-4)[Fuc(a1-6)]GlcNAc
# Outline: as §1
# [26] = target: GlcNAc(b1-3)Gal(b1-4)GlcNAc
# Outline: as §1
# [27] = target: GlcNAc(b1-3)Gal(b1-4)GlcNAc(b1-2)Man(a1-3)[GlcNAc(b1-3)Gal(b1-4)GlcNAc(b1-2)Man(a1-6)]Man(b1-4)GlcNAc(b1-4)GlcNAc
# Outline: as §1
# [28] = target: GlcNAc(b1-3)Gal(b1-4)GlcNAc(b1-3)Gal(b1-4)GlcNAc
# Outline: as §1
# [29] = target: GlcNAc(b1-3)Gal(b1-4)GlcNAc(b1-6)[Gal(b1-3)]GalNAc
# Outline: as §1
# [30] = target: GlcNAc(b1-3)[GlcNAc(b1-6)]GalNAc
# Outline: as §1
# [31] = target: GlcNAc(b1-4)GlcNAc(b1-4)GlcNAc(b1-4)GlcNAc(b1-4)GlcNAc(b1-4)GlcNAc
# Outline: as §1
# [32] = target: GlcNAc6S(b1-3)Gal(b1-4)GlcNAc
# Outline: as §1
# [33] = target: Man(a1-2)Man(a1-3)[Man(a1-2)Man(a1-6)]Man(a1-6)[Man(a1-2)Man(a1-2)Man(a1-3)]Man
# Outline: as §1
# [34] = target: Man(a1-3)[Man(a1-6)]Man(b1-4)GlcNAc(b1-4)[Fuc(a1-6)]GlcNAc
# Outline: as §1
# [35] = target: Neu5Ac(a2-3)Gal
# Outline: as §1
# [36] = target: Neu5Ac(a2-3)Gal(b1-3)GalNAc
# Outline: as §1
# [37] = target: Neu5Ac(a2-3)Gal(b1-4)GlcNAc(b1-2)Man(a1-3)[Neu5Ac(a2-3)Gal(b1-4)GlcNAc(b1-2)Man(a1-6)]Man(b1-4)GlcNAc(b1-4)[Fuc(a1-6)]GlcNAc
# Outline: as §1
# [38] = target: Neu5Ac(a2-3)Gal(b1-4)GlcNAc(b1-3)Gal(b1-4)GlcNAc(b1-3)[Neu5Ac(a2-3)Gal(b1-4)GlcNAc(b1-3)Gal(b1-4)GlcNAc(b1-6)]GalNAc
# Outline: as §1
# [39] = target: Neu5Ac(a2-3)Gal6S(b1-4)[Fuc(a1-3)]GlcNAc
# Outline: as §1
# [40] = target: Neu5Ac(a2-3)[GalNAc(b1-4)]Gal(b1-4)GlcNAc
# Outline: as §1
# [41] = target: Neu5Ac(a2-6)Gal(b1-4)GlcNAc
# Outline: as §1
# [42] = target: Neu5Ac(a2-6)Gal(b1-4)GlcNAc(b1-6)[Gal(b1-3)GlcNAc(b1-3)]Gal(b1-4)Glc
# Outline: as §1
# [43] = target: Neu5Ac(a2-8)Neu5Ac(a2-8)Neu5Ac(a2-8)Neu5Ac(a2-3)[GalNAc(b1-4)]Gal(b1-4)Glc
# Outline: as §1
# [44] = target: Neu5Ac9Ac(a2-3)Gal(b1-4)GlcNAc
# Outline: as §1
# [45] = target: Neu5Gc(a2-3)Gal(b1-3)GlcNAc
# Outline: as §1
binder,measurement,setting,value
B1,glycan array binding signal (z-score),[1],2.11
same,glycan array binding signal (z-score),[2],0.297
same,glycan array binding signal (z-score),[3],-1.36
same,glycan array binding signal (z-score),[4],-0.579
same,glycan array binding signal (z-score),[5],-0.021
same,glycan array binding signal (z-score),[6],2.68
same,glycan array binding signal (z-score),[7],-0.288
same,glycan array binding signal (z-score),[8],3.46
same,glycan array binding signal (z-score),[9],2.09
same,glycan array binding signal (z-score),[10],0.366
same,glycan array binding signal (z-score),[11],0.045
same,glycan array binding signal (z-score),[12],-0.505
same,glycan array binding signal (z-score),[13],-0.114
same,glycan array binding signal (z-score),[14],-0.235
same,glycan array binding signal (z-score),[15],0.141
same,glycan array binding signal (z-score),[16],0.162
same,glycan array binding signal (z-score),[17],-0.063
same,glycan array binding signal (z-score),[18],2.1
same,glycan array binding signal (z-score),[19],2.06
same,glycan array binding signal (z-score),[20],0.018
same,glycan array binding signal (z-score),[21],-1.43
same,glycan array binding signal (z-score),[22],-0.16
same,glycan array binding signal (z-score),[23],0.853
same,glycan array binding signal (z-score),[24],-0.587
same,glycan array binding signal (z-score),[25],14.6
same,glycan array binding signal (z-score),[26],-0.499
same,glycan array binding signal (z-score),[27],0.012
same,glycan array binding signal (z-score),[28],0.586
same,glycan array binding signal (z-score),[29],0.122
same,glycan array binding signal (z-score),[30],0.283
same,glycan array binding signal (z-score),[31],-0.525
same,glycan array binding signal (z-score),[32],-0.144
same,glycan array binding signal (z-score),[33],-0.717
same,glycan array binding signal (z-score),[34],-0.775
same,glycan array binding signal (z-score),[35],2.35
same,glycan array binding signal (z-score),[36],-0.092
same,glycan array binding signal (z-score),[37],5.23
same,glycan array binding signal (z-score),[38],-0.406
same,glycan array binding signal (z-score),[39],5.49
same,glycan array binding signal (z-score),[40],-0.151
same,glycan array binding signal (z-score),[41],3
same,glycan array binding signal (z-score),[42],0.031
same,glycan array binding signal (z-score),[43],0.115
same,glycan array binding signal (z-score),[44],-1.16
same,glycan array binding signal (z-score),[45],-0.167
